Data published in PubChem BioAssay (Tox21).
Records with an inconclusive call do not appear. Activity calls are given as the source filed them. Unless noted, calls come from the whole dose curve; as a rule, active = well fitted curve in the direction sought with a large enough effect in the repeat runs; inconclusive = weak or mixed curves; inactive = no such curve, though single readings can be large; an effect the other way counts as inactive or inconclusive.

Experiments:
[1] = qHTS assay for small molecule agonists of the p53 signaling pathway (AID 651631; calls by dose curve; note: nearly all actives have a fitted effect of over 15% in size)
How it was run: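 p53RE-bla HCT-116 cells; compounds 16 h, 37 °C; LiveBLAzer B/G FRET substrate 2 h RT; fluorescence intensity read-out, qHTS format.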

[2] = qHTS assay for small molecules that induce genotoxicity in human embryonic kidney cells expressing luciferase-tagged ATAD5 (AID 651632); note: nearly all actives have a fitted effect of over 15% in size
How it was run: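 Luminescent reporter readout, HEK293T ATAD5-luc line: 16 hr drug exposure (37C, 5% CO2) followed by Amplite, 30 min RT.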

[3] = qHTS assay for small molecule agonists of the p53 signaling pathway - cell viability (AID 651633; calls by dose curve;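 note: p53RE-bla HCT reporter cells with a stable beta-lactamase p53 reporter; series mostly up to about 83 µM; nearly all actives have a fitted effect of over 30% in size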)
How it was run: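 p53RE-bla cells, seeded at 4,000 per well and rested 5 h at 37 C/5% CO2, received compounds in DMSO for 16 h at 37 C. CellTiter-Glo was then added, and luminescence was read after 30 min at room temperature to gauge cytotoxicity.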

[4] = qHTS assay for small molecules that induce genotoxicity in human embryonic kidney cells expressing luciferase-tagged ATAD5 - cell viability (AID 651634; calls by dose curve; note: nearly all actives have a fitted effect of over 25% in size)
How it was run: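 Viability read: CellTiter-Fluor fluorescence, 30 min at 37C. Cells: HEK293T, luciferase-tagged ATAD5. Exposure: 15.5 hr, 37C, 5% CO2, compound or DMSO vehicle.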

[5] = qHTS assay to test for compound auto fluorescence at 590 nm (red) in HepG2 cells (AID 720674)
How it was run: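 Rose Bengal sodium served as the red fluorophore standard. HepG2 monolayers (overnight attachment, MEM with 10% FBS) were exposed to test compounds for 1 hr at 37 C and read at Ex 540/Em 590 nm.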

[6] = qHTS assay to test for compound auto fluorescence at 535 nm (green) in HepG2 cells (AID 720675)
[7] = qHTS assay to test for compound auto fluorescence at 460 nm (blue) in HEK293 cells (AID 720678)
How it was run: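 HEK293 cells (2,000 per well, medium with 10% dialyzed FBS) attached for 4-5 hr at 37C, then received compound and stood overnight at 37C, 5% CO2. Blue fluorescence was read at Ex/Em 405/460 nm and expressed relative to triamterene.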

[8] = qHTS assay to test for compound auto fluorescence at 590 nm (red) in HEK293 cells (AID 720679)
How it was run: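 HEK293 cells (2,000/well, medium with 10% dialyzed FBS) attached for 4-5 hr at 37C, received 23 nL compound and were incubated overnight at 37C, 5% CO2. Red fluorescence was then read at 540/590nm Ex/Em, referenced to Rose Bengal sodium.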

[9] = qHTS assay to test for compound auto fluorescence at 535 nm (green) in HEK293 cells (AID 720680)
[10] = qHTS assay to test for compound auto fluorescence at 460 nm (blue) in HEK293 cell free culture (AID 720681)
How it was run: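 Test compounds were pinned into cell-free culture medium (DMEM with 10% FBS) and fluorescence was read directly at Ex/Em 405/460 nm. Signals were expressed as fluorescence equivalents of triamterene, with DMSO vehicle as control.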

[11] = qHTS assay to test for compound auto fluorescence at 535 nm (green) in HEK293 cell free culture (AID 720682)
How it was run: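 Cell-free medium (DMEM, 10% FBS) receives compound or DMSO by pintool. Plate read directly at Ex 485/Em 535 nm. Signal converted to fluorescein equivalency.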

[12] = qHTS assay to test for compound auto fluorescence at 590 nm (red) in HEK293 cell free culture (AID 720683)
How it was run: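 Tox21 10K library compounds were pinned into cell-free DMEM with 10% FBS and fluorescence was read at excitation 540 nm. Activity is expressed as Rose Bengal sodium equivalency.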

[13] = qHTS assay to test for compound auto fluorescence at 590 nm (red) in HepG2 cell free culture (AID 720684)
How it was run: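 Red fluorescence (540 nm excitation, 590 nm emission) was measured after compound transfer into cell-free MEM supplemented with 10% FBS. Values are equivalencies against Rose Bengal sodium.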

[14] = qHTS assay to test for compound auto fluorescence at 460 nm (blue) in HepG2 cell free culture (AID 720685)
How it was run: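 Compound (23 nL) or DMSO pinned into cell-free MEM with 10% FBS; blue fluorescence read at 405/460 nm excitation/emission, expressed as auto-fluorescence equivalency to triamterene.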

[15] = qHTS assay to test for compound auto fluorescence at 535 nm (green) in HepG2 cell free culture (AID 720686)
[16] = qHTS assay to test for compound auto fluorescence at 460 nm (blue) in HepG2 cells (AID 720687)
How it was run: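 Cells (2,000/well in MEM with 10% FBS) attached overnight at 37 C, then were exposed to compound or DMSO for 1 hr at 37 C, 5% CO2. Fluorescence read at Ex/Em 405/460 nm, expressed as triamterene-equivalent signal.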

[17] = qHTS assay for small molecule disruptors of the mitochondrial membrane potential - cell viability (AID 720634; calls by dose curve;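 note: human HepG2 liver cancer cells; series mostly up to about 83 µM; nearly all actives have a fitted effect of over 20% in size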)
How it was run: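 HepG2, 1 hr compound, 37 C. ATP luminescence via CellTiter-Glo, 30 min RT, same well as m-MPI.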

[18] = target: Glucocorticoid receptor (Homo sapiens) (UniProt P04150); assay: qHTS assay to identify small molecule agonists of the glucocorticoid receptor (GR) signaling pathway (AID 720691; active = well fitted activation curve with a large enough effect in the signal ratio in the repeat runs, not every such curve was filed as active; the % refers to the signal ratio)
Chain of Glucocorticoid receptor (Homo sapiens) (P04150 whole entry, looked up): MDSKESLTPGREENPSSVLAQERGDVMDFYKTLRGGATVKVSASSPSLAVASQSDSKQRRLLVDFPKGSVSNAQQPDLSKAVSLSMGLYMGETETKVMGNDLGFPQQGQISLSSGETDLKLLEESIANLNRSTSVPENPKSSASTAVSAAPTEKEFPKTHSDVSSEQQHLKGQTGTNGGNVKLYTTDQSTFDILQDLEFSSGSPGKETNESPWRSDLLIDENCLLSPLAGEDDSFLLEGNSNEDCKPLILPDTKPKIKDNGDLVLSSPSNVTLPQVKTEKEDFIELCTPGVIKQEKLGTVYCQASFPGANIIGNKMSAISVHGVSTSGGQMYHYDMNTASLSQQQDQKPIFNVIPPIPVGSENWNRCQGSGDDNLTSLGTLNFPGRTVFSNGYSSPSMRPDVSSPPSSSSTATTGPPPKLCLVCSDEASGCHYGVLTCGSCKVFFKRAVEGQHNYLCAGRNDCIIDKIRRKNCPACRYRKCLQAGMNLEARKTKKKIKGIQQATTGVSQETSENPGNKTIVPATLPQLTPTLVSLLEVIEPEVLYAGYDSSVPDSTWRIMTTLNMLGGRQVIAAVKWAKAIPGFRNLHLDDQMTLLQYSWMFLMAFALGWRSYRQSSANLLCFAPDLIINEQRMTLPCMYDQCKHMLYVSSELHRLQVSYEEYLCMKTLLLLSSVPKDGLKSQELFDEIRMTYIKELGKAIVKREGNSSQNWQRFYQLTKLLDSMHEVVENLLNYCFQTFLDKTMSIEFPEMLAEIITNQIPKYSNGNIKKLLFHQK
How it was run: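 qHTS in GR-bla HeLa cells: 4 h settling at 37 C/5% CO2, 18 h compound incubation at 37 C, 2 h LiveBLAzer B/G FRET substrate at room temperature, fluorescence intensity measured.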

[19] = target: Glucocorticoid receptor (Homo sapiens) (UniProt P04150); assay: qHTS assay to identify small molecule antagonists of the glucocorticoid receptor (GR) signaling pathway (AID 720692; active = well fitted inhibition curve with a large enough effect in the signal ratio in the repeat runs, not every such curve was filed as active; the % refers to the signal ratio)
How it was run: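 Inhibition of glucocorticoid signalling is measured in HeLa cells with a GRE-controlled beta-lactamase reporter; cells are co-treated with compound and 5 nM dexamethasone (final) for 18 h before FRET substrate readout.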

[20] = qHTS assay for small molecule disruptors of the mitochondrial membrane potential (AID 720635)
How it was run: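 HepG2 cells (2,000/well) attached overnight at 37C, then took compound for 1 hr at 37C, 5% CO2. Mito-MPS dye was added for 30 min; fluorescence was read at 490/535 nm (monomers) and 540/590 nm (aggregates).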

Measured: Potency

CCc1nccnc1CC
inactive: [1] | [2] | [3] | [4] | [5] | [6] | [7] | [8] | [9] | [10] | [11] | [12] | [13] | [14] | [15] | [16]

COc1ccccc1OCC(O)CN1CCN(CC(=O)Nc2c(C)cccc2C)CC1 (stereo not given)
inactive: [1] | [2] | [3] | [4] | [17] | [5] | [6] | [7] | [8] | [9] | [10] | [11] | [12] | [13] | [14] | [15] | [16] | [18] | [19]

N[C@@H](C(=O)N[C@@H]1C(=O)N2C(C(=O)O)=C(Cl)CS[C@H]12)c1ccccc1
inactive: [1] | [2] | [3] | [4] | [5] | [6] | [7] | [8] | [9] | [10] | [11] | [12] | [14] | [15] | [16] | [18]

CCN(CC)CCNC(=O)c1cc(S(C)(=O)=O)ccc1OC
inactive: [1] | [2] | [3] | [4] | [20] | [5] | [6] | [7] | [8] | [9] | [10] | [11] | [12] | [13] | [14] | [15] | [16] | [18] | [19]

CC(C)c1cc2c(cc1S(=O)(=O)O)[C@@]1(C)CCC[C@@](C)(C(=O)O)[C@@H]1CC2
inactive: [1] | [2] | [3] | [17] | [20] | [5] | [6] | [7] | [8] | [9] | [10] | [11] | [12] | [13] | [14] | [15] | [16]

NC(=O)Nc1ccccc1
inactive: [1] | [2] | [3] | [17] | [20] | [5] | [6] | [7] | [8] | [9] | [10] | [11] | [12] | [13] | [14] | [15] | [16] | [18]

C=CCCCCCCCCC=O
inactive: [1] | [2] | [3] | [4] | [5] | [6] | [7] | [8] | [9] | [10] | [11] | [12] | [13] | [14] | [15] | [16] | [18] | [19]

CCN(CC)CCOCCOC(=O)C1(c2ccccc2)CCCC1
inactive: [1] | [2] | [3] | [4] | [5] | [6] | [7] | [8] | [9] | [10] | [11] | [12] | [13] | [14] | [15] | [16] | [18]
